Measurements: PubChem BioAssay AID489025 (Southern Research Specialized Biocontainment Screening …, 2010)
The whole screen tested about 2,300 compounds, of which about 790 (34%) were called active. No rule for the calls is given here. The list shows a part of the results. Results with a measured potency or affinity are listed apart.

Experiment: THP-1 cell cytotoxicity, dose response, cytotoxicity control for non-replicating M. tuberculosis project (AID 489025)
Conditions: THP-1 cell viability; series mostly up to 40 µM; viability: at the top concentration

Row | Compound | viability
1 | COc1ccc(N2C(=O)CC(Sc3nc4ccccc4s3)C2=O)cc1OC (stereo not given) | 108% (inactive)
2 | O=C(COc1cccc2ccccc12)Nc1ccc(Cl)cc1C(=O)O | 114% (inactive)
3 | CCOc1cccc2cc(C(=O)NC(C)c3ccccc3)c(=N)oc12 (stereo not given) | 74.4% (inactive)
4 | O=C(NCc1cccs1)c1cc(-c2ccc(O)cc2)on1 | 109% (inactive)
5 | O=C(OCC(=O)N1CCCCC1)c1cc2ccccc2cc1O | 103% (inactive)
6 | Cc1cccc(NC(=O)CO/N=C/c2ccc3c(c2)OCO3)c1 | 92.5% (inactive)
7 | O=C(NCc1cccs1)c1ccc(Br)o1 | 103% (inactive)
8 | O=C(Nc1ncccn1)c1ccc([N+](=O)[O-])o1 | 91.8% (inactive)
9 | O=C(CN1CCN(c2ccc([N+](=O)[O-])cc2)CC1)Nc1ccccn1 | 74.5% (inactive)
10 | Cc1csc(NC(=O)c2cc([N+](=O)[O-])cc([N+](=O)[O-])c2)n1 | 93.5% (inactive)
11 | COc1cccc(COC(=O)c2sc3nc4n(c(=O)c3c2C)CCC4)c1OC | 107% (inactive)
12 | O=C(N/N=C/c1ccc(OC(=O)c2ccco2)cc1)c1ccccn1 | 94.2% (inactive)
13 | O=C(Nc1ccc(-c2nc3ccccc3c(=O)o2)cc1)c1ccco1 | 100% (inactive)
14 | CC(C)(C)/C(O)=C/c1nc2ccccc2oc1=O | 93.4% (inactive)
15 | O=C1N/C(=N\c2ccccn2)SC1Cc1ccc(Cl)cc1 (stereo not given) | 103% (inactive)
16 | CO/N=C/CC(=O)c1ccc(OC)cc1 | 96.5% (inactive)
17 | COc1ccc(/C(=N/O)C(C)(C)NO)cc1 | 90.7% (inactive)
18 | Cc1cc2nc(CSc3ccc(Cl)cc3)cc(=O)n2[nH]1 | 96.9% (inactive)
19 | CSCCC(=O)N1CCCC(N2CCN(c3cccc(C(F)(F)F)c3)CC2)C1 (stereo not given) | 96.2% (inactive)
20 | CCC(C)c1ccc(OCCn2ccnc2)cc1 (stereo not given) | 76.9% (inactive)
21 | C/C(=C\C(=O)c1ccncc1)Nc1ccccc1O | 111% (inactive)
22 | CCOC(=O)c1ccc(NC(=O)CCSCCc2ccccn2)cc1 | 103% (inactive)
23 | Cc1ccc(OCCCCc2c(C)n[nH]c2C)cc1 | 77.8% (inactive)
24 | CC1CCc2c(sc3nc(CSc4ncn[nH]4)[nH]c(=O)c23)C1 (stereo not given) | 97% (inactive)
25 | CC1CC(C)CN(CCOCCSc2ccc(Cl)cc2)C1 (stereo not given) | 73.7% (inactive)
26 | Cc1cc(Cl)ccc1NNC(=O)c1cccs1 | 106% (inactive)
27 | O=C(c1ccccc1)c1nc[nH]c1C(=O)Nc1ccccc1 | 70.5% (inactive)

Row | Compound | viability
28 | CN(C)CCC(=O)N1c2ccccc2Sc2ccc(Cl)cc21 | 90.3% (inactive)
29 | O=S1(=O)N=C(N/N=C/C=C/c2ccccc2)c2ccccc21 | 84.3% (inactive)
30 | COc1ccc(OCc2n[nH]c(=S)o2)cc1 | 103% (inactive)
31 | CCCCn1c(N)c(-c2nc3ccccc3o2)c2c([N+](=O)[O-])nn(CC)c(=O)c21 | 113% (inactive)
32 | CCOCC(=O)Nc1ccc(C)c(Cl)c1 | 111% (inactive)
33 | CSC1=N/C(=C\c2ccc(Br)o2)C(=O)S1 | 118% (inactive)
34 | Cc1ccc(-c2nnc(C)c(N3CCCC3)n2)cc1 | 122% (inactive)
35 | O=C(CN1CCN(c2ccccc2O)CC1)Nc1ccc2c(c1)CCC2 | 82.9% (inactive)
36 | CCOc1ccc(OCCSc2ccc(S(=O)(=O)N3CCN(C)CC3)cn2)cc1 | 76.5% (inactive)
37 | Cc1cc2cc(CNC(=O)COc3ccccc3)ccc2n1C | 107% (inactive)
38 | CC(C)c1ccc(OCC(=O)NCc2ccccc2)cc1 | 82.5% (inactive)
39 | NC(=O)COC(=O)c1sc2ccccc2c1Cl | 91.8% (inactive)
40 | Cc1cccc(NC(=O)c2cc3ccccc3o2)c1 | 86% (inactive)
41 | Cc1cc(C(=O)N/N=C/C=C/c2ccccc2)c(C)o1 | 79.3% (inactive)
42 | COc1ccc(NC(=O)c2cc3ccccc3o2)cc1 | 107% (inactive)
43 | Cc1nonc1C(=O)N/N=C/c1ccc([N+](=O)[O-])o1 | 98.2% (inactive)
44 | O=C(Nc1ccc(Cl)c(Cl)c1)O/N=C/c1ccncc1 | 86% (inactive)
45 | O=C(NC1CC2CCC1C2)C1COc2ccccc2O1 (stereo not given) | 94.5% (inactive)
46 | O=C(NCc1ccccc1)c1cc2ccccc2oc1=O | 114% (inactive)
47 | O=C(NCCc1cccc(Cl)c1)c1cc2ccccc2oc1=O | 111% (inactive)
48 | O=C(O)c1ccc(-n2nc(C(F)(F)F)c3c2CCCC3)cc1 | 118% (inactive)
49 | O=C(COc1ccc2ccccc2c1)Nc1ccncc1 | 101% (inactive)
50 | S=c1[nH]cnc2sc(-c3ccccc3)cc12 | 75.2% (inactive)
51 | CCn1c(-c2ccco2)nc2ccccc21 | 121% (inactive)
52 | Clc1ccccc1OCc1nnc(-c2ccccc2)o1 | 83.9% (inactive)
53 | CCOC(=O)c1csc(COc2ccccc2Cl)n1 | 111% (inactive)
54 | COc1cccc(COC(=O)CCNC(=O)c2ccc(Br)cc2)c1OC | 113% (inactive)

Row | Compound | viability
55 | CC(=O)c1ccc(NC(=O)C(Cc2ccccc2)n2cccc2)cc1 (stereo not given) | 115% (inactive)
56 | Cc1cc(NC(=O)COc2ccccc2)ccc1Cl | 85.1% (inactive)
57 | O=C(Nc1nnc(C2=COCCO2)o1)c1ccc(Cc2ccccc2)cc1 | 78.6% (inactive)
58 | Cc1cc(C)c(OCC(=O)Nc2nnc(-c3ccco3)o2)c(C)c1 | 120% (inactive)
59 | CCOc1cc(-c2nnc(NC(=O)c3ccco3)o2)cc(OCC)c1OCC | 76.8% (inactive)
60 | O=C(NC1CCCC1)c1cc(-c2cccs2)on1 | 85.4% (inactive)
61 | Cc1ccsc1C(=O)OCC(=O)Nc1nnc(-c2ccccc2)o1 | 103% (inactive)
62 | CCc1ccc(NC(=O)CCc2ccc(C)o2)cc1 | 99% (inactive)
63 | C=CCn1c(O)c(C(C)=Nc2ccc(C(=O)OCC)cc2)c(=O)[nH]c1=O | 104% (inactive)
64 | Oc1ccc2cc(Br)ccc2c1CN1CCCC1 | 95.8% (inactive)
65 | Cc1ccc(S(=O)(=O)NCC(=O)OCCOc2cccc(Cl)c2)cc1 | 116% (inactive)
66 | O=C(Nc1nnc(-c2ccccc2Cl)o1)c1cccnc1 | 82.8% (inactive)
67 | O=C(Nc1nnc(-c2ccccc2Cl)o1)c1ccco1 | 85.8% (inactive)
68 | CC(C)OC(=O)c1cc(C(=O)c2cc(Cl)ccc2O)coc1=N | 101% (inactive)
69 | COc1c[nH]n(C2CCCCC2)c(=O)c1=O | 96.4% (inactive)
70 | Cc1ccc(N=N/C(=C\O)C(=O)c2ccncc2)cc1 | 74% (inactive)
71 | O=C(NNC1CC(=O)N(c2ccccc2)C1=O)c1ccco1 (stereo not given) | 115% (inactive)
72 | NC(=O)N/N=C/c1ccccc1OC(=O)c1cc2ccccc2oc1=O | 131% (inactive)
73 | Cc1ccc(C(=O)N2N=C(CC(C)C)CC2(O)C(F)(F)F)o1 (stereo not given) | 101% (inactive)
74 | Cn1nnc(NC(=O)COc2ccc(C3CCCCC3)cc2)n1 | 104% (inactive)
75 | Cc1cc(O)c(-c2cc(O)c(C)cc2O)cc1O | 95.9% (inactive)
76 | COc1ccc(-c2nnc(SCC(C)C)o2)cc1 | 81.9% (inactive)
77 | COc1ccc(-c2nnc(NC(=O)C3=COCCO3)o2)cc1 | 102% (inactive)
78 | Cc1ccn2nc(S(=O)(=O)Nc3c(F)cccc3F)nc2n1 | 101% (inactive)
79 | CC(=O)Nc1ccc(NC(=O)c2cc([N+](=O)[O-])cc([N+](=O)[O-])c2)cc1 | 102% (inactive)
80 | COc1cccc(NC(=O)c2ccc(-c3ccc([N+](=O)[O-])cc3)o2)c1 | 98.6% (inactive)
